MCF10A rerep: DNA re-replication induction in MCF 10a cells | MCF 10A DNA re-replication, Hoechst nuclear intensity, 48 h | Potency, µM (titrated, usually from 46.1 µM), for the others: at the highest dose activity, positive = re-replication, most hits filed as activators | actives 2.9% (n = 350,000); further: % of control where 0% means no effect; nearly all actives have a fitted effect of over 50% in size
SW480 rerep: inducers of DNA re-replication in SW480 colon cancer cells; SW480 DNA re-replication, Hoechst DNA content imaging, 48 h; Potency, µM (highest dose often 46.1 µM), inactives show at the highest dose re-replication activation, hits mostly activators; actives 1.8% (n = 340,000); further: % of control where 0% means no effect; nearly all actives have a fitted effect of over 55% in size
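DNA re-replication was detected as more nuclei of elevated Hoechst intensity after 48 hr exposure to compound (23 nL pinned per well of 250 cells).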
RORg inh: inhibitors of mouse ROR gamma transcriptional activity; P51450; Drosophila S2 Gal4-RORgamma UAS-luciferase reporter, 20 h; Potency, µM (highest dose often 53.6 µM), for inactives: at the highest dose activity change, negative = inhibition, usual class: inhibitors; actives 5.4% (n = 310,000); further: on the % scale 0 is the no-effect control and ±100 the full control effect; nearly all actives have a fitted effect of over 60% in size
Target sequence (P51450 whole entry, looked up, the tested form may be a part): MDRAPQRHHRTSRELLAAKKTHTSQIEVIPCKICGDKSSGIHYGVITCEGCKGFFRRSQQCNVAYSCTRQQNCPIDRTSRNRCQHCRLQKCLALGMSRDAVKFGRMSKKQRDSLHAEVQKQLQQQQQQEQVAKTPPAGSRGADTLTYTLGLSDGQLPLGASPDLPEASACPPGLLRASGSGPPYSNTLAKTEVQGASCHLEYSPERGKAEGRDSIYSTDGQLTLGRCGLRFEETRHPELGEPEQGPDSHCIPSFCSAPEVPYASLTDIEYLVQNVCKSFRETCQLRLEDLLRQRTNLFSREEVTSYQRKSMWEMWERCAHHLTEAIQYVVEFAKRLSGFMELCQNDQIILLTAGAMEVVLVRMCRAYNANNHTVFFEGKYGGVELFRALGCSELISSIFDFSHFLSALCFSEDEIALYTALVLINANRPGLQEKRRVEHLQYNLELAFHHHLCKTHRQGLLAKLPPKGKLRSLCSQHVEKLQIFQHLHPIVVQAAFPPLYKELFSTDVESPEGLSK
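In this cell-based reporter format, copper sulfate (700 uM final) drives Gal4–ROR gamma fusion expression from a metallothionein promoter in Drosophila Schneider cells; compounds preincubated 1 hr, reporter read after 20 hr at ambient temperature.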
VP16 counter: inhibits Gal4-VP16 luciferase reporter, ROR gamma counter-screen. Drosophila S2 Gal4-VP16 UAS-luciferase, luminescence, 20 h. Potency, µM (highest dose often 53.6 µM), for the others: top-dose activity, negative = inhibition, hits mostly inhibitors. actives 3.5% (n = 310,000);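 further: Gal4-VP16 expression switched on by copper sulfate through the metallothionein promoter; on the % scale 0 is the no-effect control and ±100 the full control effect; nearly all actives have a fitted effect of over 50% in size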
ELG1 repair inh: blocks ELG1-dependent DNA repair in HEK293T cells; HEK293T ELG1-luciferase reporter, luminescence, 16 h; DNA damage induced by 5-fluorouridine; Potency, µM (highest dose often 46.1 µM), for inactives: at the top dose activity change, negative = inhibition, most hits filed as inhibitors; actives 2.3% (n = 330,000); AID 504467; further: on the % scale 0 is the no-effect control and ±100 the full control effect; nearly all actives have a fitted effect of over 55% in size
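5-Fluorouridine DNA damage + compound/DMSO, 2,000 cells/well, 16 h, 37 °C/5% CO2. ONE-Glo, 30 min RT, luminescence. Readout = decrease in reporter signal.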
Numbers without * were called inactive; ? = inconclusive; / = no result given; [ ] = another dose, or the depositor's remark. Only some compounds are listed: those with a hit (about 10% of all), similar ones and a draw of the others. The call rests on the fitted dose curve; in most records, active means well fitted curve in the direction sought with a large enough effect; inconclusive means small, poorly fitted or top-dose-only effect, or another doubt; inactive means no such curve, though single readings can be large; an effect the other way counts as inactive or inconclusive. Potency means the concentration at half of the fitted maximal effect.

SMILES | MCF10A rerep | SW480 rerep | RORg inh | VP16 counter | ELG1 repair inh
Cc1nn(C)cc1/C=C/C(=O)c1ccc(O)cc1 | 2% | / | ? | -9% | ?
COc1cc(-c2onc3ccc(Br)cc23)cc(OC)c1OC | ? | 18µM* | -6% | 7% | ?
CCCCn1c(N)c(N(CC(C)C)C(=O)c2ccc(-c3ccc(Cl)cc3)o2)c(=O)[nH]c1=O | 23µM* | -8% | / | / | 15µM*
COc1ccc(-c2cn3ccccc3n2)cc1OC | ? | -12% | 5% | -16% | ?
Cc1ccc(C(=O)NCCn2cc(SCC(=O)N3CCOCC3)c3ccccc32)cc1 | 14% | -3% | 13µM* | -1% | ?
COc1ccc(-n2c(N)c(-c3nc4ccccc4n3C)sc2=S)cc1 | 16% | 0% | 6.3µM* | -13% | ?
CCOc1ccccc1C=NNC(=O)c1cccc2ccccc12 | 8% | -4% | / | / | /
COc1ccc(S(=O)(=O)N2CCOc3ccccc32)cc1 | 4.6µM* | 5.8µM* | 0% | 7% | ?
Cc1ccc(NC(=O)COC(=O)CNC(=O)c2ccc(Br)cc2)c(C)c1 | 9% | 0% | -8% | 6% | 0%
COc1cccc(N/C(N)=N/c2nc(CSc3ccccn3)cc(=O)[nH]2)c1 | / | / | 28% | ? | -11%
O=C1C2CC=CCC2C(=O)N1Cc1nnc(-c2ccc(Cl)cc2)o1 (stereo unspecified) | ? | -18% | 43% | -4% | ?
Cc1cc(C)nc(-n2nc(C)c(Sc3ccc(F)cc3)c2N)n1 | 3.3µM* | 18µM* | 2.2µM* | 4µM* | ?
Cc1ccccc1-n1c(SCC(=O)N/N=C/c2sccc2C)nc2ccccc2c1=O | ? | ? | -38% | -21% | ?
Brc1cccc(-c2nnc(SCc3nc4ccccc4[nH]3)o2)c1 | 10% | -6% | 11µM* | -17% | -3%
O=C(c1cccc(Cl)c1)N1CCN(Cc2ccc3c(c2)OCO3)CC1 | -5% | -4% | -5% | 5% | ?
O=C(COc1ccc2oc(-c3ccccc3)cc(=O)c2c1)Nc1ccccc1 | 9% | 0% | 13µM* | ? | ?
COc1ccc(C(=O)N/N=C/c2cccc3cccnc23)cc1 | ? | ? | 0.56µM* | 2.2µM* | -12%
C/C(=N\NC(N)=S)c1ccc2c(c1)OCCO2 | 0% | -9% | 5µM* | ? | ?
Oc1ccc(N=Nc2ccccc2C(F)(F)F)c2cccnc12 | -2% | ? | 3.5µM* | 3.5µM* | ?
C[C@@H](NC(=O)Cn1cnc2c(NCc3ccccc3)ncnc21)c1cccc2ccccc12 | ? | 3% | / | / | -21%
O=c1[nH]c(-c2ccccn2)nc2ccccc12 | ? | ? | 4µM* | 7.1µM* | ?
CC(C)(C)[C@H]1COC(=O)[C@@H](Cc2ccc(F)cc2)CC/C=C/C[C@@H](CC(=O)N[C@@H](CO)Cc2ccccc2)C(=O)N1 | 0% | ? | / | / | 26µM*
O=C(Nc1nnc(SCC(=O)N2CCCc3ccccc32)s1)c1ccccc1 | 0% | -14% | 6.3µM* | ? | ?
CCOc1ccc2c(c1)ncn2Cc1ccccc1 | -7% | -2% | 11µM* | 1% | ?
O=C(c1cc(-c2ccccc2)nc2ccccc12)N1CCN(c2ccccn2)CC1 | ? | 1% | ? | 8% | ?
SMILES | MCF10A rerep | SW480 rerep | RORg inh | VP16 counter | ELG1 repair inh
S=C(NNc1nc(Nc2ccccc2)nc(N2CCCCC2)n1)NC1CCCCC1 | 4% | -1% | 4.5µM* | 13µM* | -15%
Cc1nc2c(sc(=S)n2Cc2ccco2)c(=O)n1CC(=O)Nc1cc(F)ccc1F | 23µM* | -5% | 32% | -3% | 0%
C(=N\N=C\c1cccs1)/c1cccs1 | 2% | -4% | 10% | 21% | ?
COc1cccc(NC(=O)c2oc3ccccc3c2NC(=O)C(C)(C)C)c1 | 26µM* | ? | 0% | ? | ?
COc1ccc(Nc2ncc3c(n2)CC(c2ccccc2)CC3=O)cc1 (stereo unspecified) | ? | 11% | 1%[10 µM] | -10% | 15µM*
CCN(CC)CCNCc1ccc(-c2ccc(Cl)cc2)o1 | 1% | -1% | 7.9µM* | 0% | -1%
